Test [1] can be described thus: Quantitative High-Throughput drug screen in 47 multiple myeloma cell lines against the NCATS MIPE library collection: OCIMY1_PLB cell viability assay (AID 1918979). Note: nearly all actives have a fitted effect of over 35% in size. The procedure, abridged: (§1)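 500 cells/well; MIPE 4.0 drugs pin-transferred; 48 h, 37C, 5% CO2. CellTiter-Glo, 5 min RT, luminescence. Controls: DMSO 100%, media 0%.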
A short description of test [2]: Quantitative High-Throughput drug screen in 47 multiple myeloma cell lines against the NCATS MIPE library collection: MM1S_ATCC cell viability assay (AID 1918980). Note: nearly all actives have a fitted effect of over 45% in size. The procedure, abridged:
as §1

A short description of test [3]: Quantitative High-Throughput drug screen in 47 multiple myeloma cell lines against the NCATS MIPE library collection: MM1R_ATCC cell viability assay (AID 1918981). Note: nearly all actives have a fitted effect of over 35% in size. An outline of the steps: as §1
A short description of test [4]: Quantitative High-Throughput drug screen in 47 multiple myeloma cell lines against the NCATS MIPE library collection: KMS28PE_JCRB cell viability assay (AID 1918983). Note: nearly all actives have a fitted effect of over 35% in size. An outline of the steps: as §1
Test [5] can be described thus: Quantitative High-Throughput drug screen in 47 multiple myeloma cell lines against the NCATS MIPE library collection: L363_DSMZ cell viability assay (AID 1918984). Note: nearly all actives have a fitted effect of over 40% in size. The procedure, abridged:
as §1

Test [6] can be described thus: Quantitative High-Throughput drug screen in 47 multiple myeloma cell lines against the NCATS MIPE library collection: KMS34_JCRB cell viability assay (AID 1918985). Note: nearly all actives have a fitted effect of over 40% in size. An outline of the steps:
as §1

Test [7] in a line: Quantitative High-Throughput drug screen in 47 multiple myeloma cell lines against the NCATS MIPE library collection: OPM1_PLB cell viability assay (AID 1918989). Note: nearly all actives have a fitted effect of over 40% in size. The procedure, abridged:
as §1

A short description of test [8]: Quantitative High-Throughput drug screen in 47 multiple myeloma cell lines against the NCATS MIPE library collection: OCIMY7_PLB cell viability assay (AID 1918987). Note: nearly all actives have a fitted effect of over 65% in size. As to conditions: OCI-MY7 myeloma viability, CellTiter-Glo ATP, 48 h; viability (% of DMSO): at 45.8 µM (top of the series). The procedure, abridged:
as §1
(In general: ATP-based viability assays read luminescence as a measure of living cells.)

The nature of test [9]: Quantitative High-Throughput drug screen in 47 multiple myeloma cell lines against the NCATS MIPE library collection: OCIMY5_PLB cell viability assay (AID 1918988). Note: nearly all actives have a fitted effect of over 65% in size. The procedure, abridged:
as §1

A short description of test [10]: Quantitative High-Throughput drug screen in 47 multiple myeloma cell lines against the NCATS MIPE library collection: LP1_DSMZ cell viability assay (AID 1918982). Note: nearly all actives have a fitted effect of over 35% in size. The procedure, abridged: as §1

The structures appear in SMILES notation. Inconclusive results are not listed. Activity calls are given as the source filed them. Calls come from the whole dose curve; as a rule, active = well fitted cell-killing curve with a large enough effect; inconclusive = small, poorly fitted or top-dose-only effect, or effect the other way; inactive = no such curve, though single readings can be large or run the other way.
Potency is the fitted concentration of half-maximal effect.

Turning to `CC(C)(C)OC(=O)N[C@H]1CCCCCC=C[C@@H]2C[C@@]2(C(=O)NS(=O)(=O)C2CC2)NC(=O)[C@@H]2C[C@@H](OC(=O)N3Cc4cccc(F)c4C3)CN2C1=O`, the Potency result in test [1], in test [2], in [3], in test [4], in test [5] and in test [6] was “inactive” each time. The Potency entry in [7] was “inactive”.
On to `O=C(O)C=Cc1ccc(O)c(O)c1`, for which the Potency in test [1] was 10.5 µM (active); in test [2], 9.35 µM (active); in test [3], 23.5 µM (active); in test [4], 2.96 µM (active); in test [5] it was 16.6 µM (active); in [8], 16.6 µM (active). For the same compound, in [7], the Potency was 16.6 µM (active).
Take `O=C1C(Cl)=C(NCCN2CCOCC2)C(=O)c2ncccc21`: the Potency in test [1] is 6.62 µM (active); in test [2] it was 3.32 µM (active); in [3] it was 3.32 µM (active); in test [4], 4.18 µM (active); in test [5], 3.72 µM (active); in [6], 4.18 µM (active). Further, the Potency in [8] is 3.32 µM (active); in [9], 2.35 µM (active); in test [7] it was 7.43 µM (active).
In the case of `O=C1C[C@@H](c2ccc(O)cc2)Oc2cc(O)cc(O)c21`, the Potency entry in [1], in test [3], in [10] and in test [7] was “inactive” in each case. In test [2], the Potency was 10.5 µM (active).
Consider `CC[C@@]1(O)C[C@H](O[C@H]2C[C@H](N(C)C)[C@H](O[C@H]3C[C@H](O)[C@H](O[C@H]4CCC(=O)[C@H](C)O4)[C@H](C)O3)[C@H](C)O2)c2c(cc3c(c2O)C(=O)c2c(O)cccc2C3=O)[C@@H]1C(=O)OC`, for which the Potency in test [1] was 1.66 µM (active); in [2], 0.187 µM (active); in [3], 0.209 µM (active); in test [10], 1.05 µM (active); in test [4], 0.418 µM (active); in [6] it was 2.09 µM (active). Moreover, the Potency in test [8] is 0.372 µM (active); in test [9] it was 0.0935 µM (active); in test [7], 0.833 µM (active).
On to `CC1(C)CCC(CN2CCN(c3ccc(C(=O)NS(=O)(=O)c4ccc(NCC5CCOCC5)c([N+](=O)[O-])c4)c(Oc4cnc5[nH]ccc5c4)c3)CC2)=C(c2ccc(Cl)cc2)C1`, for which the Potency in [1] is 10.5 µM (active); in test [2], 23.5 µM (active); in test [3], 14.8 µM (active); in test [10], 18.7 µM (active); in [4] it was 16.6 µM (active); in test [6], 16.6 µM (active). The Potency is 0.59 µM (active) in test [8] and 5.26 µM (active) in test [7].
For the compound `CCc1ccc(OCc2ccccc2C(=O)Nc2ccc3nc(C)cc(N)c3c2)cc1`, the Potency in [1] was 8.33 µM (active); in test [2], 4.69 µM (active); in [3], 3.32 µM (active); in test [4] it was 8.33 µM (active); in test [5] it was 1.18 µM (active); in test [6], 7.43 µM (active). For the same compound, the Potency was 1.05 µM (active) in test [8] and 1.32 µM (active) in [7].
On to `O=C(NCc1ccccc1)c1csc(Nc2ccncn2)n1`, for which the Potency is 20.9 µM (active) in test [1]; 16.6 µM (active) in test [2]; 14.8 µM (active) in test [3]; 16.6 µM (active) in test [4]; 10.5 µM (active) in test [5]; 23.5 µM (active) in test [6]. The Potency is 8.33 µM (active) in [8] and 13.2 µM (active) in [7].
As to `Clc1ccc(C(c2ccc(Cl)cc2)n2cc[n+](CC(OCc3ccc(Cl)cc3Cl)c3ccc(Cl)cc3Cl)c2)cc1` (stereo not drawn), the Potency in [1] was 18.7 µM (active); in test [2], 16.6 µM (active); in test [3] it was 18.7 µM (active); in [10] it was 18.7 µM (active); in [4], 20.9 µM (active); in [5], 6.62 µM (active). Also, the Potency in test [6] is 16.6 µM (active); in [7] it was 11.8 µM (active).
As to `COc1cc(Nc2ncc(F)c(Nc3ccc4c(n3)NC(=O)C(C)(C)O4)n2)cc(OC)c1OC`, the Potency in test [1] was 1.66 µM (active); in [3] it was 6.62 µM (active); in test [4], 0.833 µM (active); in test [6], 4.69 µM (active); in test [8], 0.743 µM (active); in test [9], 6.62 µM (active). In addition, in test [7], the Potency is 1.87 µM (active). Also, the Potency entry in test [2] was “inactive”.
Take `CC#CCn1c(N2CCC[C@@H](N)C2)nc2c1c(=O)n(Cc1nc(C)c3ccccc3n1)c(=O)n2C`: the Potency entry in test [1], in [3], in test [10] and in [4] was “inactive” in each case. The Potency is 20.9 µM (active) in test [2] and 4.18 µM (active) in [6].
In the case of `Cc1nc(N)sc1-c1ccnc(Nc2ccc(N3CCOCC3)cc2)n1`, the Potency in test [1] was 16.6 µM (active); in test [2], 18.7 µM (active); in test [3], 10.5 µM (active); in test [10], 20.9 µM (active); in [4] it was 16.6 µM (active); in [5], 2.96 µM (active). Besides, the Potency in test [6] is 1.05 µM (active); in test [8] it was 1.05 µM (active); in test [9], 5.26 µM (active); in [7] it was 4.18 µM (active).
On to `CN(C)Cc1ccc(-c2nc3cccc4c3n2CCNC4=O)cc1`, for which, in test [1], the Potency entry was “inactive”. The Potency in test [2] was 18.7 µM (active); in test [3], 20.9 µM (active); in test [10], 23.5 µM (active); in test [5] it was 18.7 µM (active); in test [8], 8.33 µM (active); in test [9] it was 20.9 µM (active).
Regarding `Cc1ccc(C(=O)Nc2cccc(C(F)(F)F)c2)cc1Nc1nc(-c2cccnc2)nc2c1cnn2C`, the Potency in test [1] is 16.6 µM (active); in [2], 18.7 µM (active); in test [3] it was 18.7 µM (active); in [10] it was 16.6 µM (active); in [4] it was 26.4 µM (active); in test [6], 16.6 µM (active). The Potency in [9] was 10.5 µM (active); in test [7], 8.33 µM (active).
As to `CO[C@@H](C(=O)N1Cc2[nH]nc(NC(=O)c3ccc(N4CCN(C)CC4)cc3)c2C1)c1ccccc1`, the Potency entry in test [1] is “inactive”. In addition, the Potency is 20.9 µM (active) in test [2]; 20.9 µM (active) in test [3]; 6.62 µM (active) in [4]; 18.7 µM (active) in [5]; 0.332 µM (active) in [8]; 8.33 µM (active) in [7].
As for `C=C1C(=O)[C@@]23C(CC[C@@H]1[C@H]2O)[C@@]12CO[C@]3(O)[C@@H](O)[C@@H]1C(C)(C)CC[C@@H]2O` (stereo partly drawn), the Potency in test [1] was 7.43 µM (active); in test [2], 1.87 µM (active); in [3] it was 1.48 µM (active); in [4], 3.72 µM (active); in test [6], 1.05 µM (active); in test [8] it was 0.296 µM (active). For the same compound, the Potency in test [9] is 1.87 µM (active); in [7], 3.72 µM (active).

The values are drawn from PubChem BioAssay (NCATS).
